{"source": "paper doi:10.1101/2024.03.05.583629"}
{"biological_target": "pT7_6His-AlfaTag-HOXD13 (human, UniProt P35453 263-343)", "sequence (P35453 263-343)": "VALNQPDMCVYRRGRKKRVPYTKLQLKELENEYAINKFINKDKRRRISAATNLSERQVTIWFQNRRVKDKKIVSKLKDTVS", "test": "PADIT-seq", "details": "dsDNA, one strand shown", "units": {"binding signal": "log2FC"}}
{"sequence": "CTCGAGGATATCAAGATCTGGCCTCGGCTTGTGGGCGGGAACCTCTAGCTAGCCGACTCACTATAGGGATAATCGCCCTGAGCAAAGACC", "binding signal": "-0.943 ± 0.108"}
{"sequence": "CTCGAGGATATCAAGATCTGGCCTCGGCAGCCCACGCGGAACCTCTAGCTAGCCGACTCACTATAGGGATAATCGCCCTGAGCAAAGACC", "binding signal": "-0.926 ± 0.109"}
{"sequence": "CTCGAGGATATCAAGATCTGGCCTCGGCGCGTGGTAAGGAACCTCTAGCTAGCCGACTCACTATAGGGATAATCGCCCTGAGCAAAGACC", "binding signal": "-0.999 ± 0.124"}
{"sequence": "CTCGAGGATATCAAGATCTGGCCTCGGCCGCCCATCCGGAACCTCTAGCTAGCCGACTCACTATAGGGATAATCGCCCTGAGCAAAGACC", "binding signal": "-1.06 ± 0.122"}
{"sequence": "CTCGAGGATATCAAGATCTGGCCTCGGCCTTTTACGCGGAACCTCTAGCTAGCCGACTCACTATAGGGATAATCGCCCTGAGCAAAGACC", "binding signal": "1.9 ± 0.0733"}
{"sequence": "CTCGAGGATATCAAGATCTGGCCTCGGCGCGGGGGCGGGAACCTCTAGCTAGCCGACTCACTATAGGGATAATCGCCCTGAGCAAAGACC", "binding signal": "-0.903 ± 0.133"}
{"sequence": "CTCGAGGATATCAAGATCTGGCCTCGGCATCCTAAAAGGAACCTCTAGCTAGCCGACTCACTATAGGGATAATCGCCCTGAGCAAAGACC", "binding signal": "0.337 ± 0.103"}
{"sequence": "CTCGAGGATATCAAGATCTGGCCTCGGCCTTTTATGCGGAACCTCTAGCTAGCCGACTCACTATAGGGATAATCGCCCTGAGCAAAGACC", "binding signal": "1.88 ± 0.0756"}
{"sequence": "CTCGAGGATATCAAGATCTGGCCTCGGCTTTTTAGAGGGAACCTCTAGCTAGCCGACTCACTATAGGGATAATCGCCCTGAGCAAAGACC", "binding signal": "1.39 ± 0.106"}
{"sequence": "CTCGAGGATATCAAGATCTGGCCTCGGCGCGCAGGCGGGAACCTCTAGCTAGCCGACTCACTATAGGGATAATCGCCCTGAGCAAAGACC", "binding signal": "-1.07 ± 0.126"}
{"sequence": "CTCGAGGATATCAAGATCTGGCCTCGGCGAATGGGCGGGAACCTCTAGCTAGCCGACTCACTATAGGGATAATCGCCCTGAGCAAAGACC", "binding signal": "-0.762 ± 0.106"}
{"sequence": "CTCGAGGATATCAAGATCTGGCCTCGGCGAATTAAAAGGAACCTCTAGCTAGCCGACTCACTATAGGGATAATCGCCCTGAGCAAAGACC", "binding signal": "1.47 ± 0.0704"}
{"sequence": "CTCGAGGATATCAAGATCTGGCCTCGGCGTTTTAACAGGAACCTCTAGCTAGCCGACTCACTATAGGGATAATCGCCCTGAGCAAAGACC", "binding signal": "1.92 ± 0.0739"}
{"sequence": "CTCGAGGATATCAAGATCTGGCCTCGGCGCGTGGAATGGAACCTCTAGCTAGCCGACTCACTATAGGGATAATCGCCCTGAGCAAAGACC", "binding signal": "-0.959 ± 0.133"}
{"sequence": "CTCGAGGATATCAAGATCTGGCCTCGGCATTTTAGGGGGAACCTCTAGCTAGCCGACTCACTATAGGGATAATCGCCCTGAGCAAAGACC", "binding signal": "1.57 ± 0.105"}
{"sequence": "CTCGAGGATATCAAGATCTGGCCTCGGCATTTTACGGGGAACCTCTAGCTAGCCGACTCACTATAGGGATAATCGCCCTGAGCAAAGACC", "binding signal": "3.18 ± 0.0854"}
{"sequence": "CTCGAGGATATCAAGATCTGGCCTCGGCTAGCTAAAAGGAACCTCTAGCTAGCCGACTCACTATAGGGATAATCGCCCTGAGCAAAGACC", "binding signal": "-0.637 ± 0.145"}
{"sequence": "CTCGAGGATATCAAGATCTGGCCTCGGCGCGGGCGCGGGAACCTCTAGCTAGCCGACTCACTATAGGGATAATCGCCCTGAGCAAAGACC", "binding signal": "-1.05 ± 0.132"}
{"sequence": "CTCGAGGATATCAAGATCTGGCCTCGGCCTATGGGCGGGAACCTCTAGCTAGCCGACTCACTATAGGGATAATCGCCCTGAGCAAAGACC", "binding signal": "-0.949 ± 0.119"}
{"sequence": "CTCGAGGATATCAAGATCTGGCCTCGGCAGTGTAAAAGGAACCTCTAGCTAGCCGACTCACTATAGGGATAATCGCCCTGAGCAAAGACC", "binding signal": "0.712 ± 0.08"}
{"sequence": "CTCGAGGATATCAAGATCTGGCCTCGGCGTTTTACGGGGAACCTCTAGCTAGCCGACTCACTATAGGGATAATCGCCCTGAGCAAAGACC", "binding signal": "3.16 ± 0.0771"}
{"sequence": "CTCGAGGATATCAAGATCTGGCCTCGGCTCTATAAAAGGAACCTCTAGCTAGCCGACTCACTATAGGGATAATCGCCCTGAGCAAAGACC", "binding signal": "2.9 ± 0.0831"}
{"sequence": "CTCGAGGATATCAAGATCTGGCCTCGGCCGCCCATGCGGAACCTCTAGCTAGCCGACTCACTATAGGGATAATCGCCCTGAGCAAAGACC", "binding signal": "-0.953 ± 0.115"}
{"sequence": "CTCGAGGATATCAAGATCTGGCCTCGGCGCGTGGCATGGAACCTCTAGCTAGCCGACTCACTATAGGGATAATCGCCCTGAGCAAAGACC", "binding signal": "-1.09 ± 0.127"}
{"sequence": "CTCGAGGATATCAAGATCTGGCCTCGGCCGCTTGCGCGGAACCTCTAGCTAGCCGACTCACTATAGGGATAATCGCCCTGAGCAAAGACC", "binding signal": "-0.985 ± 0.131"}
{"sequence": "CTCGAGGATATCAAGATCTGGCCTCGGCCATCCACGCGGAACCTCTAGCTAGCCGACTCACTATAGGGATAATCGCCCTGAGCAAAGACC", "binding signal": "-1.04 ± 0.111"}
{"sequence": "CTCGAGGATATCAAGATCTGGCCTCGGCCAAGTAAAAGGAACCTCTAGCTAGCCGACTCACTATAGGGATAATCGCCCTGAGCAAAGACC", "binding signal": "0.682 ± 0.11"}
{"sequence": "CTCGAGGATATCAAGATCTGGCCTCGGCCGCCCACTGGGAACCTCTAGCTAGCCGACTCACTATAGGGATAATCGCCCTGAGCAAAGACC", "binding signal": "-0.571 ± 0.123"}
{"sequence": "CTCGAGGATATCAAGATCTGGCCTCGGCGTTTTAGGCGGAACCTCTAGCTAGCCGACTCACTATAGGGATAATCGCCCTGAGCAAAGACC", "binding signal": "-0.768 ± 0.146"}
{"sequence": "CTCGAGGATATCAAGATCTGGCCTCGGCCTTTTAGAGGGAACCTCTAGCTAGCCGACTCACTATAGGGATAATCGCCCTGAGCAAAGACC", "binding signal": "1.1 ± 0.092"}
{"sequence": "CTCGAGGATATCAAGATCTGGCCTCGGCCGCCCAATGGGAACCTCTAGCTAGCCGACTCACTATAGGGATAATCGCCCTGAGCAAAGACC", "binding signal": "-0.785 ± 0.113"}
{"sequence": "CTCGAGGATATCAAGATCTGGCCTCGGCGGAGTAAAAGGAACCTCTAGCTAGCCGACTCACTATAGGGATAATCGCCCTGAGCAAAGACC", "binding signal": "-0.327 ± 0.108"}
{"sequence": "CTCGAGGATATCAAGATCTGGCCTCGGCCGCCCACTTGGAACCTCTAGCTAGCCGACTCACTATAGGGATAATCGCCCTGAGCAAAGACC", "binding signal": "-0.908 ± 0.133"}
{"sequence": "CTCGAGGATATCAAGATCTGGCCTCGGCTTTTTAGTGGGAACCTCTAGCTAGCCGACTCACTATAGGGATAATCGCCCTGAGCAAAGACC", "binding signal": "1.59 ± 0.0858"}
{"sequence": "CTCGAGGATATCAAGATCTGGCCTCGGCACACCACGCGGAACCTCTAGCTAGCCGACTCACTATAGGGATAATCGCCCTGAGCAAAGACC", "binding signal": "-0.837 ± 0.131"}
{"sequence": "CTCGAGGATATCAAGATCTGGCCTCGGCATTTGGGCGGGAACCTCTAGCTAGCCGACTCACTATAGGGATAATCGCCCTGAGCAAAGACC", "binding signal": "-0.941 ± 0.11"}
{"sequence": "CTCGAGGATATCAAGATCTGGCCTCGGCATTTTACGTGGAACCTCTAGCTAGCCGACTCACTATAGGGATAATCGCCCTGAGCAAAGACC", "binding signal": "2.63 ± 0.0745"}
{"sequence": "CTCGAGGATATCAAGATCTGGCCTCGGCCGCCGACGCGGAACCTCTAGCTAGCCGACTCACTATAGGGATAATCGCCCTGAGCAAAGACC", "binding signal": "-0.893 ± 0.142"}
{"sequence": "CTCGAGGATATCAAGATCTGGCCTCGGCATCCCACGCGGAACCTCTAGCTAGCCGACTCACTATAGGGATAATCGCCCTGAGCAAAGACC", "binding signal": "-0.991 ± 0.113"}
